Laboratory results as given in PubChem BioAssay.
The source made the active and inactive calls.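 The calls were made as follows, unless noted: active = NADPH fluorescence slope more negative than the mean of all samples by about 3 SD, 99.7% confidence; inactive = the rest.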

Key:
[1] = inhibitors of TNFa-induced NFkB p65 translocation, primary screen, imaging, HUVEC, MLSMR starter and 10KST1 sets (AID 438;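 active = inhibition above 20% together with a positive visual image hit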;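 also: compound added about 3h40 before a 20 min TNFalpha stimulation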;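 as to inhibition: signal is the nuclear over cytoplasmic p65 intensity ratio per well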); conditions: HUVEC TNFa-induced p65 nuclear translocation; cell count: measured here: nuclei count (cytotoxicity indicator), at 2.08 µM; inhibition: at 2 µM, stronger effect = higher value, 0% TNFa-plus-vehicle, 100% no-TNFa wells
[2] = reduction of polyQ htt aggregates in cells – imaging, exon1htt(103Q)mCFP cells, high-content imaging, primary screen (AID 483;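 active = visual image review flags a hit and inhibition of aggregation exceeds 20%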;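 also: compound exposure lasted 3 days before fixation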;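 as to nuclei count: percent of the per-plate median nuclei count of sample wells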); conditions: exon1htt(103Q)mCFP cell line, aggregate imaging, at 2 µM; inhibition of aggregation: stronger effect = higher value; nuclei count: measured here: cell count, toxicity
[3] = endothelial E-selectin expression blockers – imaging, HUVEC, immunofluorescence, MLSMR starter and 10KST1 sets, primary screen (AID 487;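 active = visually confirmed hit in the image check and inhibition above 20%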;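 as to inhibition: signal is fraction of cell area covered by stained E-selectin grains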;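 as to nuclei count: 100% = median nuclei count of all wells on the same plate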); conditions: HUVEC TNFalpha-induced E-selectin immunofluorescence imaging, at 2 µM; inhibition: stronger effect = higher value; nuclei count: measured here: cell number, toxicity
[4] = target: Voltage-gated potassium channel subunit beta-2 (Rattus norvegicus) (UniProt P62483); experiment: inhibitors of rat Kvbeta2 reductase activity – biochemical, NADPH fluorescence, primary screen (AID 622;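 active = fluorescence slope higher than the sample average by over 3 SD, cut at about -0.22 in these data, passing the limit was not always enough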;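 also: slope of raw intensity against log time taken from 70 to 1610 s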); conditions: recombinant KvBeta, 4-cyanobenzaldehyde reduction, at 10 µM, stronger effect = higher value
Chain of Voltage-gated potassium channel subunit beta-2 (Rattus norvegicus) (P62483 whole entry, looked up): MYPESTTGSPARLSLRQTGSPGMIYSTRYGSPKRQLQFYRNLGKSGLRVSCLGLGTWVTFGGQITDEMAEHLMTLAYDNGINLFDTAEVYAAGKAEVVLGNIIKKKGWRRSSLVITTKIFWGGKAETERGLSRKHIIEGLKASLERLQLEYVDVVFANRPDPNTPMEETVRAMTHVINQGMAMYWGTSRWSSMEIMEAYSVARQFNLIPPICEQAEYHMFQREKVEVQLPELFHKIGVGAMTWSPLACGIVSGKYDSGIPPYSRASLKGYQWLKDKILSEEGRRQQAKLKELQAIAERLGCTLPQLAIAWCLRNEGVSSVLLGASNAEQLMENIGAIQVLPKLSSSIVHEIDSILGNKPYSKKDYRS

[5] = target: Voltage-gated potassium channel subunit beta-2 (Rattus norvegicus) (UniProt P62483); experiment: enhancers of rat Kvbeta2 NADPH turnover – biochemical, NADPH fluorescence, primary screen (AID 623); conditions: Recombinant KvBeta, NADPH fluorescence decrease slope, 10 min; at 10 µM; stronger effect = lower value;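 also: fluorescence intensity change per second fitted from 20 to 320 s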
[6] = target: Alpha-2C adrenergic receptor (Homo sapiens) (UniProt P18825); experiment: compounds altering alpha2C-coupled GIRK flux – cell-based, HEK293 alpha2C/GIRK1/2, thallium flux, primary screen (AID 624;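 active = fluorescence slope after compound addition differing from the mean of all screened samples at 99.7% confidence, in either direction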;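 also: slope of fluorescence ratio to pre-addition baseline per second over 15 to 24 s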); conditions: thallium flux BTC fluorescence, at 10 µM, actives lie on both sides
Chain of Alpha-2C adrenergic receptor (Homo sapiens) (P18825 whole entry, looked up): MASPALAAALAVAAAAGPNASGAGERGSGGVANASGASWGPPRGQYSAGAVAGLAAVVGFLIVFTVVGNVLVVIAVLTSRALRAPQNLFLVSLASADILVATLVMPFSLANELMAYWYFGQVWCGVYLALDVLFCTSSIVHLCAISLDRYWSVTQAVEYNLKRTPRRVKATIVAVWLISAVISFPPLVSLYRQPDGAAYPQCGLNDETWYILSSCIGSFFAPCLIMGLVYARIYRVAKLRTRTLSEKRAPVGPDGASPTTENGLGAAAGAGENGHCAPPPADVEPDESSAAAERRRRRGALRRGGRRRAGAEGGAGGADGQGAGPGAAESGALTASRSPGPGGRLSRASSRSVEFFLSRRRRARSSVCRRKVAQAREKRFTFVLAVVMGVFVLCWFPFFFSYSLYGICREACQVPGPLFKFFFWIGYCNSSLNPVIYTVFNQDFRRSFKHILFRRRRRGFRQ

[7] = blockers of RIG-like receptor reporter activation – cell-based, Sendai virus stimulus, luciferase, 10K MLSCN set, TLR/RLR signaling modifier project, primary screen (AID 602276;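 active = inhibition at or above 50% at 10 µM; inactive = inhibition below 50%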;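 also: firefly luciferase from ISG56 promoter only with Renilla not read in this screen; 0% = Sendai virus plus DMSO and 100% = medium plus DMSO without virus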); conditions: HEK293 RL24 IRF3 luciferase reporter, at 10 µM, stronger effect = higher value
[8] = TLR3 IRF3 reporter activation blockers – cell-based, poly I:C stimulus, luciferase, 10K MLSCN set, primary screen (AID 602277;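 active = inhibition of the reporter signal at or above 50%; inactive = inhibition below 50%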); conditions: HEK293-TLR3 RL24 IRF3 luciferase reporter, at 10 µM, stronger effect = higher value

Structure (SMILES): CCCC(=O)Nc1c2c(nn1-c1ccc(OC)cc1)CS(=O)C2 (centres undefined)
- cell count [1]: 472
- inhibition [1]: 4.2% (inactive)
- inhibition of aggregation [2]: -25.4% (inactive)
- nuclei count [2]: 117%
- inhibition [3]: -70.5% (inactive)
- nuclei count [3]: 100%
- fluorescence slope [4]: -0.476 (inactive)
- NADPH fluorescence slope [5]: -3.3e-05 (inactive)
- slope [6]: 0.00523 (inactive)
- inhibition [7]: 10.8% (inactive)
- inhibition [8]: 22.2% (inactive)

Structure (SMILES): COc1ccc(C(O)C(CN2CCOCC2)c2ccccc2)cc1F (centres undefined)
- cell count [1]: 337
- inhibition [1]: -1.6% (inactive)
- inhibition of aggregation [2]: -2.1% (inactive)
- nuclei count [2]: 102%
- inhibition [3]: -20.8% (inactive)
- nuclei count [3]: 104%
- fluorescence slope [4]: -0.493 (inactive)
- NADPH fluorescence slope [5]: 1.8e-06 (inactive)
- slope [6]: 0.0062 (inactive)
- inhibition [7]: 13.7% (inactive)
- inhibition [8]: 17.9% (inactive)

Structure (SMILES): CC(C(N)=O)N1C(=O)C2C3C=CC(C3)C2C1=O (centres undefined)
- cell count [1]: 217
- inhibition [1]: 1.8% (inactive)
- inhibition of aggregation [2]: -14% (inactive)
- nuclei count [2]: 105%
- inhibition [3]: -33.8% (inactive)
- nuclei count [3]: 121%
- fluorescence slope [4]: -0.443 (inactive)
- NADPH fluorescence slope [5]: -2.4e-05 (inactive)
- slope [6]: 0.00534 (inactive)
- inhibition [7]: 10.1% (inactive)
- inhibition [8]: 11.3% (inactive)

Structure (SMILES): CCOC(=O)CSc1nnc([C@H](CC(C)C)NC(=O)OC(C)(C)C)o1
- cell count [1]: 696
- inhibition [1]: 6.5% (inactive)
- inhibition of aggregation [2]: 23.3% (inactive)
- nuclei count [2]: 81.4%
- inhibition [3]: 13.7% (inactive)
- nuclei count [3]: 104%
- fluorescence slope [4]: -0.501 (inactive)
- NADPH fluorescence slope [5]: -1.8e-05 (inactive)
- slope [6]: 0.0048 (inactive)
- inhibition [7]: 13.5% (inactive)
- inhibition [8]: 14.4% (inactive)

Structure (SMILES): CCOC(=O)c1sc(NC(=O)CSc2nnc(-c3ccc(OC)cc3)n2CCOC)nc1C
- cell count [1]: 633
- inhibition [1]: 12.1% (inactive)
- inhibition of aggregation [2]: 12.9% (inactive)
- nuclei count [2]: 88.1%
- inhibition [3]: -89.1% (inactive)
- nuclei count [3]: 140%
- fluorescence slope [4]: -0.481 (inactive)
- NADPH fluorescence slope [5]: 1.3e-05 (inactive)
- slope [6]: 0.00672 (inactive)
- inhibition [7]: 13.8% (inactive)
- inhibition [8]: 24.5% (inactive)

Structure (SMILES): COc1ccc(CNc2nc(NCc3ccc(OC)cc3)n(S(C)(=O)=O)n2)cc1
- cell count [1]: 292
- inhibition [1]: -0.9% (inactive)
- inhibition of aggregation [2]: 26% (inactive)
- nuclei count [2]: 86.3%
- inhibition [3]: 47% (inactive)
- nuclei count [3]: 95.3%
- fluorescence slope [4]: -0.626 (inactive)
- NADPH fluorescence slope [5]: -1.8e-05 (inactive)
- slope [6]: 0.00366 (inactive)
- inhibition [7]: 2.7% (inactive)
- inhibition [8]: -1.73% (inactive)

Structure (SMILES): COc1ccccc1NCN1C(=O)CCC1=O
- cell count [1]: 710
- inhibition [1]: 5.4% (inactive)
- inhibition of aggregation [2]: -0.4% (inactive)
- nuclei count [2]: 97.3%
- inhibition [3]: -32.2% (inactive)
- nuclei count [3]: 104%
- fluorescence slope [4]: -0.551 (inactive)
- NADPH fluorescence slope [5]: -2.5e-05 (inactive)
- slope [6]: 0.00722 (inactive)
- inhibition [7]: 13.3% (inactive)
- inhibition [8]: 26.9% (inactive)

Structure (SMILES): COc1ccccc1CNC(=O)N[C@@H](Cc1ccccc1)C(=O)O
- cell count [1]: 602
- inhibition [1]: 0.9% (inactive)
- inhibition of aggregation [2]: -15.9% (inactive)
- nuclei count [2]: 107%
- inhibition [3]: 31.9% (inactive)
- nuclei count [3]: 99.5%
- fluorescence slope [4]: -0.6 (inactive)
- NADPH fluorescence slope [5]: -5.1e-05 (inactive)
- slope [6]: 0.00621 (inactive)
- inhibition [7]: 12.8% (inactive)
- inhibition [8]: 22.6% (inactive)

Structure (SMILES): COc1cc(C(O)c2nc3ccccc3n2C)cc(OC)c1OC (centres undefined)
- cell count [1]: 384
- inhibition [1]: 25.8% (active)
- inhibition of aggregation [2]: 21.2% (inactive)
- nuclei count [2]: 81.3%
- inhibition [3]: -13.7% (inactive)
- nuclei count [3]: 108%
- fluorescence slope [4]: -0.453 (inactive)
- NADPH fluorescence slope [5]: -2.3e-05 (inactive)
- slope [6]: 0.00191 (inactive)
- inhibition [7]: 2.58% (inactive)
- inhibition [8]: 18.3% (inactive)

Structure (SMILES): COc1ccc(OCC(=O)Nc2cccc3ncccc23)cc1
- cell count [1]: 629
- inhibition [1]: -16.2% (inactive)
- inhibition of aggregation [2]: 31.6% (inactive)
- nuclei count [2]: 84.8%
- inhibition [3]: 23.2% (inactive)
- nuclei count [3]: 95.6%
- fluorescence slope [4]: -0.622 (inactive)
- NADPH fluorescence slope [5]: -5.4e-05 (inactive)
- slope [6]: 0.00436 (inactive)
- inhibition [7]: 1.02% (inactive)
- inhibition [8]: -8.12% (inactive)

Structure (SMILES): Cc1csc(NC(=O)CCn2c(=O)oc3ccccc32)n1
- cell count [1]: 502
- inhibition [1]: -20.3% (inactive)
- inhibition of aggregation [2]: -30.3% (inactive)
- nuclei count [2]: 79.1%
- inhibition [3]: -6.4% (inactive)
- nuclei count [3]: 90.9%
- fluorescence slope [4]: -0.323 (inactive)
- NADPH fluorescence slope [5]: -4.9e-05 (inactive)
- slope [6]: 0.00431 (inactive)
- inhibition [7]: 4.3% (inactive)
- inhibition [8]: -1.46% (inactive)

Structure (SMILES): CCOC(=O)c1cc(C)sc1N1C(=O)C2C3C=CC(C3)C2C1=O (centres undefined)
- cell count [1]: 223
- inhibition [1]: 3.3% (inactive)
- inhibition of aggregation [2]: -17.4% (inactive)
- nuclei count [2]: 97.5%
- inhibition [3]: -37% (inactive)
- nuclei count [3]: 138%
- fluorescence slope [4]: -0.543 (inactive)
- NADPH fluorescence slope [5]: -8.1e-05 (inactive)
- slope [6]: 0.00512 (inactive)
- inhibition [7]: 16.2% (inactive)
- inhibition [8]: 15.2% (inactive)

Structure (SMILES): CCOC(=O)N1CCN(C(=O)Cn2ncn3nc(-c4cccs4)cc3c2=O)CC1
- cell count [1]: 313
- inhibition [1]: -0.8% (inactive)
- inhibition of aggregation [2]: 14.8% (inactive)
- nuclei count [2]: 79.5%
- inhibition [3]: 9.5% (inactive)
- nuclei count [3]: 88.5%
- fluorescence slope [4]: -0.404 (inactive)
- NADPH fluorescence slope [5]: 2e-05 (inactive)
- slope [6]: 0.00387 (inactive)
- inhibition [7]: -1.73% (inactive)
- inhibition [8]: -47.5% (inactive)

Structure (SMILES): Cc1cc(C)n(-c2nc3c(c(=O)[nH]c(=O)n3C)n2Cc2ccc(F)cc2)n1
- cell count [1]: 402
- inhibition [1]: 1.3% (inactive)
- inhibition of aggregation [2]: -21.6% (inactive)
- nuclei count [2]: 94.4%
- inhibition [3]: -7.5% (inactive)
- nuclei count [3]: 102%
- fluorescence slope [4]: -0.324 (inactive)
- NADPH fluorescence slope [5]: -3.8e-05 (inactive)
- slope [6]: 0.00739 (inactive)
- inhibition [7]: 13% (inactive)
- inhibition [8]: 13.7% (inactive)
